From PMC8384837, “Expanding the binding specificity for RNA recognition by a PUF domain”

Columns and labels:
Test in all cases: yeast three-hybrid, YBZ-1, SC-Leu-His + 0.5 mM 3-AT, 4 days
Conditions in all cases: tags: N-Gal4 AD-HA kept; label: inside an RPR1-promoter hybrid RNA with tandem MS2 sites; ssRNA
[1] = biological target: PUM1 PUF domain R7-SRP (Homo sapiens, UniProt Q14671 828-1176, N1080R;E1083P)
Summary of the method: (§1)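 Repeat regions from input (SC-Leu) and selection (SC-Leu-His + 0.5 mM 3-AT) plates were PCR-amplified and Illumina-sequenced after four days of growth. The cells were strain YBZ-1 with a LexA–MS2 coat fusion and a HIS3 reporter, co-expressing Pumilio-1 PUF domain libraries and matching RNA elements from a centromeric plasmid. The interaction score is the log change in variant frequency from input to selection, taken in log2 with a pseudocount of 1 for absent variants.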

[2] = biological target: PUM1 PUF domain R5-RHD (Homo sapiens, UniProt Q14671 828-1176, C1007R;R1008H;Q1011D)
Summary of the method: as §1

[3] = biological target: PUM1 PUF domain R8-PYA (Homo sapiens, UniProt Q14671 828-1176, N1122P;Q1126A)
Summary of the method: as §1

[4] = biological target: PUM1 PUF domain R4-RHS (Homo sapiens, UniProt Q14671 828-1176, N971R;Q975S)
Summary of the method: as §1

[5] = biological target: PUM1 PUF domain R3-IYG (Homo sapiens, UniProt Q14671 828-1176, C935I;R936Y;Q939G)
Summary of the method: as §1

[6] = biological target: T1, PUM1 PUF domain R6-TFC (Homo sapiens, UniProt Q14671 828-1176, N1043T;Y1044F;Q1047C)
T1 sequence: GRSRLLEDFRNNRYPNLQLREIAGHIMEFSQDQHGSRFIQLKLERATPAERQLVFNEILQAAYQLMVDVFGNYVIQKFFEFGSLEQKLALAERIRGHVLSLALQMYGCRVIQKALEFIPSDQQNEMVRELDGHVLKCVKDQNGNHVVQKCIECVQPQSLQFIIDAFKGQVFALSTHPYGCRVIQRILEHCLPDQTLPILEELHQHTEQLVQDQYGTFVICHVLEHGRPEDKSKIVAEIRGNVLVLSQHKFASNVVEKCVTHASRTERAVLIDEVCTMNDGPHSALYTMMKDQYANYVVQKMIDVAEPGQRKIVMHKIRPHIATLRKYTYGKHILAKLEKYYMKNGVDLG
Summary of the method: as §1

[7] = biological target: PUM1 PUF domain R1-TIE (Homo sapiens, UniProt Q14671 828-1176, S863T;R864I;Q867E)
Summary of the method: as §1

[8] = biological target: PUM1 PUF domain R8-FHR (Homo sapiens, UniProt Q14671 828-1176, N1122F;Y1123H;Q1126R)
Summary of the method: as §1

For “GGCUAGAACUAGUGGAUCCCCCGGCGCCCGGCGGCUCGAGCCCGGGUAAGUUUAAAUAGUCUGCAUGCCGCCGGGCGCCAUGCCUGCAGGUCGACUCUAGAAAACAUG”, which binding signal [1] is on record?
The binding signal was 3.52 log2 enrichment (interaction score).

How did the binding signal [2] turn out when “GGCUAGAACUAGUGGAUCCCCCGGCGCCCGGCGGCUCGAGCCCGGGUAAGUGUGAAUAGUCUGCAUGCCGCCGGGCGCCAUGCCUGCAGGUCGACUCUAGAAAACAUG” was run?
Its binding signal is 5.63 log2 enrichment (interaction score).

Which results are given for “GGCUAGAACUAGUGGAUCCCCCGGCGCCCGGCGGCUCGAGCCCGGGUAAGUGUAAAUAGUCUGCAUGCCGCCGGGCGCCAUGCCUGCAGGUCGACUCUAGAAAACAUG”?
binding signal [3]: 2.27 log2 enrichment (interaction score); binding signal [4]: 2.87 log2 enrichment (interaction score); binding signal [5]: 4.83 log2 enrichment (interaction score)

“GGCUAGAACUAGUGGAUCCCCCGGCGCCCGGCGGCUCGAGCCCGGGUAAGUGAAAAUAGUCUGCAUGCCGCCGGGCGCCAUGCCUGCAGGUCGACUCUAGAAAACAUG” was tested. Which binding signal [6] did it give?
The binding signal was 5.07 log2 enrichment (interaction score).

How did the binding signal [4] turn out when “GGCUAGAACUAGUGGAUCCCCCGGCGCCCGGCGGCUCGAGCCCGGGUAAGUGUACAUAGUCUGCAUGCCGCCGGGCGCCAUGCCUGCAGGUCGACUCUAGAAAACAUG” was run?
Its binding signal is 2.12 log2 enrichment (interaction score).

With “GGCUAGAACUAGUGGAUCCCCCGGCGCCCGGCGGCUCGAGCCCGGGUAAGUGUAAAUUGUCUGCAUGCCGCCGGGCGCCAUGCCUGCAGGUCGACUCUAGAAAACAUG” as the sequence, how does the binding signal [7] read?
Its binding signal is 4.28 log2 enrichment (interaction score).

For “GGCUAGAACUAGUGGAUCCCCCGGCGCCCGGCGGCUCGAGCCCGGGUAAGUGUAACUAGUCUGCAUGCCGCCGGGCGCCAUGCCUGCAGGUCGACUCUAGAAAACAUG”, which binding signal [5] is on record?
The binding signal was 0.48 log2 enrichment (interaction score).

“GGCUAGAACUAGUGGAUCCCCCGGCGCCCGGCGGCUCGAGCCCGGGUAAGCGUAAAUAGUCUGCAUGCCGCCGGGCGCCAUGCCUGCAGGUCGACUCUAGAAAACAUG” was tested. Which binding signal [8] did it give?
The binding signal was 3.71 log2 enrichment (interaction score).
